Source: paper PMC5540273 (PLoS ONE, 2017)

What was measured:
Conditions in all cases: concentration: 1 μM,replicates: in singlicate; n = 1
[1] = test system: PRKD3
[2] = test system: PRKG1
[3] = test system: PRKG2
[4] = test system: T1, PRKR
T1 construct: gene EIF2AK2

[5] = test system: PRKX
[6] = test system: PRP4
[7] = test system: QSK
[8] = test system: RAF1
[9] = test system: RET
[10] = test system: RIOK1
[11] = test system: RIOK2
[12] = test system: RIOK3
[13] = test system: RIPK1
[14] = test system: RIPK2
[15] = test system: RIPK4
[16] = test system: RIPK5
[17] = test system: ROCK1
[18] = test system: ROCK2
[19] = test system: ROS1
[20] = test system: T2, PYK2
T2 construct: gene PTK2B
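Also: KINOMEscan kinase panel screen.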

SMILES | %Inh [1] [%] | %Inh [2] [%] | %Inh [3] [%] | %Inh [4] [%] | %Inh [5] [%] | %Inh [6] [%] | %Inh [7] [%] | %Inh [8] [%] | %Inh [9] [%] | %Inh [10] [%] | %Inh [11] [%] | %Inh [12] [%] | %Inh [13] [%] | %Inh [14] [%] | %Inh [15] [%] | %Inh [16] [%] | %Inh [17] [%] | %Inh [18] [%] | %Inh [19] [%] | %Inh [20] [%]
CN(c1ccccc1CNc1nc(Nc2ccc3c(c2)CC(=O)N3)ncc1C(F)(F)F)S(C)(=O)=O | 70 | 0 | 0 | 0 | 17 | 0 | 0 | 0 | 87 | 41 | 0 | 61 | 0 | 0 | 0 | 27 | 0 | 0 | 96.5 | 
Cn1ccc2ncnc(Oc3ccc(NC(=O)Nc4cnn(C(C)(C)C)c4)c(Cl)c3)c21 | 4 | 9 | 0 | 17 | 3 | 0 | 0 | 44 | 100 | 4 | 29 | 0 | 12 | 40 | 0 | 0 | 6 | 0 | 0 | 0
NC(=O)c1ccc(-c2cc3ncnc(SCC(=O)O)c3s2)cc1 | 0 | 0 | 0 | 100 | 0 | 44 | 0 | 3 | 0 | 0 | 0 | 19 | 0 | 18 | 3 | 0 | 0 | 0 | 0 | 
COC(=O)c1cccc(NC(=O)NC2CCN(c3ccnc(Nc4cc(OC)c(OC)c(OC)c4)n3)C2)c1 (stereo not shown) [GSK1379767] | 0 | 0 | 7 | 19 | 5 | 44 | 0 | 7 | 11 | 70 | 0 | 67 | 23 | 24 | 26 | 0 | 24 | 20 | 30 | 0
O=c1[nH]cc(-c2ccc(O)cc2)c2sc(-c3ccncc3)cc12 [GSK1033723] | 1 | 16 | 14 | 0 | 10 | 22 | 1 | 7 | 29 | 1 | 14 | 6 | 26 | 16 | 0 | 5 | 10 | 18 | 0 | 
CS(=O)(=O)c1cccc(CNc2nc(Nc3ccc4c(c3)[C@@H]3C[C@@H]4CNC3=O)ncc2C(F)(F)F)c1 | 22 | 0 | 0 | 0 | 0 | 10 | 0 | 0 | 100 | 76 | 0 | 67 | 0 | 0 | 77 | 75 | 0 | 0 | 86 | 66
FC(F)(F)c1cc(Br)cc(Nc2nccc(-c3cnn4ncccc34)n2)c1 [GW810578] | 0 | 25 | 0 | 0 | 0 | 0 | 12 | 0 | 0 | 0 | 82 | 0 | 4 | 69 | 20 | 15 | 36 | 23 | 12 | 80
COC(=O)Nc1nc2cc(Oc3ccc(NC(=O)Nc4cc(C(F)(F)F)ccc4Cl)cc3)ccc2[nH]1.Cl [GW697465] | 9 | 2 | 0 | 0 | 15 | 43 | 9 | 89 | 100 | 0 | 2 | 0 | 41 | 43 | 1 | 0 | 26 | 24 | 42 | 24
Cc1cccc(-c2nc(Nc3ccncc3)c3sccc3n2)n1 [GW869641] | 90.7 | 7 | 14 | 54 | 0 | 0 | 24 | 4 | 31 | 35 | 42 | 28 | 0 | 62 | 42 | 25 | 27 | 38 | 21 | 20
O=C(NCC1CC1)c1ccc(-c2cc(C(=O)NC3CC3)ccc2F)cc1 [GW810445] | 0 | 0 | 0 | 0 | 0 | 16 | 0 | 0 | 4 | 1 | 0 | 0 | 0 | 0 | 0 | 0 | 58 | 9 | 0 | 0
CN(c1ccc2c(c1)nc(NCc1ccc(F)cc1)n2C)c1ccnc(Nc2ccc(CS(C)(=O)=O)cc2)n1.Cl [GW813244] | 7 | 9 | 0 | 0 | 0 | 0 | 0 | 96.4 | 100 | 1 | 21 | 17 | 99.8 | 25 | 24 | 50 | 0 | 42 | 57 | 39
CC(=O)Nc1nc2cnc(Nc3cc(NC(=O)c4cccc(CC(C)(C)C#N)c4)ccc3C)nc2s1 | 0 | 0 | 17 | 0 | 35 | 6 | 0 | 99.5 | 99.7 | 0 | 22 | 0 | 0 | 0 | 25 | 0 | 19 | 0 | 6 | 9
CCOC(=O)N1CCC(n2cnc(-c3ccc(F)cc3)c2-c2ccnc(N)n2)CC1 [SB-219952] | 0 | 40 | 26 | 0 | 8 | 0 | 0 | 0 | 30 | 51 | 24 | 35 | 18 | 34 | 64 | 5 | 45 | 12 | 15 | 10
CC(C)c1nc(-c2cccc(NS(=O)(=O)c3ccccc3)c2)c(-c2ccnc(Nc3ccc4c(c3)CN(C)CC4)n2)s1 [GSK1649598] | 100 | 0 | 0 | 29 | 5 | 8 | 49 | 87 | 95.4 | 18 | 0 | 24 | 0 | 98.7 | 36 | 8 | 0 | 0 | 0 | 48
Cn1ccc2ncnc(Oc3ccc(NC(=O)Nc4ccnc(C(F)(F)F)c4)c(Cl)c3)c21 | 0 | 0 | 9 | 0 | 1 | 14 | 0 | 16 | 100 | 0 | 19 | 6 | 0 | 0 | 0 | 0 | 17 | 0 | 0 | 9
CC(C(=O)NC1CCN(c2ccnc(Nc3ccc(F)cc3)n2)C1)c1ccc(Cl)cc1 (stereo not shown) [GSK1379713] | 2 | 9 | 0 | 0 | 6 | 0 | 0 | 0 | 0 | 35 | 0 | 0 | 6 | 0 | 0 | 0 | 27 | 10 | 53 | 
O=C1NCCc2[nH]c(-c3ccncc3)cc21 | 43 | 83 | 99.1 | 9 | 28 | 43 | 0 | 17 | 0 | 35 | 20 | 30 | 4 | 4 | 56 | 24 | 97.9 | 95.4 | 21 | 0
CS(=O)(=O)Nc1ccc(-c2ccnc3[nH]ccc23)cc1 [GSK993273] | 0 | 77 | 77 | 41 | 42 | 64 | 17 | 12 | 22 | 98.6 | 67 | 93.9 | 0 | 18 | 30 | 0 | 98.5 | 98.4 | 9 | 20
COc1cc2nccc(Nc3ccc(Oc4ccccc4)cc3)c2cc1OC.Cl [GI261656] | 6 | 0 | 0 | 0 | 0 | 48 | 3 | 11 | 23 | 11 | 0 | 4 | 6 | 98.3 | 3 | 50 | 16 | 29 | 27 | 0
